According to PubChem BioAssay (NCI):
Several values for one entry are separate records, joined by “and”; a condition that tells them apart may be missing. Equal values may be shown once. This is part of a sample that, as a whole, favours compounds with a hit. Of some 83,000 tested, about 20% had one in any assay.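 96-well plates, one dose, 48 hours. Percent growth reported; active if below 10.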 A number with no mark means an inactive call. Activity calls are given as the source filed them.

Tested on: HL-60(TB) leukemia
Assay: NCI-60 one-dose screen, 48 h (100 = growth as untreated, 0 = no growth, -100 = all killed)
Conditions: 10 µM unless noted

Row | SMILES | growth
1 | COc1ccc2cc(C(=O)c3coc4ccc(O)cc34)ccc2c1 | 73.2%
2 | Nc1ccccc1SC(CC(=O)c1ccccc1)c1c(Cl)cccc1Cl (stereo not given) | 54.8%
3 | CSc1nc2sc3cc(Cl)ccc3n2c(=N)c1C#N | 121%
4 | O=C1c2ccccc2C(=O)c2c1ccc(C(Br)Br)c2Cl | -9.24% (active)
5 | COc1cc2cc(Oc3ccc(NC(=O)Nc4cc(C(F)(F)F)cc(C(F)(F)F)c4)cc3)c(C)nc2cc1OCCN1CCOCC1 | 1.68% (active)
6 | COc1cc(-c2cc(/C=C3\CCCCC3=O)[nH]n2)cc(OC)c1OC | 97.9%
7 | CC(=O)c1ccc(N2C(=O)c3ccc(Oc4ccccc4)cc3C2=O)cc1 | 105%
8 | Cc1ccc(-n2nnc3c(sc4ccccc43)c2=O)cc1 | 92.9%
9 | CC(C)C(=O)Nc1ccc([N+](=O)[O-])c(C(F)(F)F)c1 | 91.1% and 98.3%
10 | O=C(C(=Cc1ccccc1)C(=O)c1ccccc1)c1ccccc1 | 13% and 110%
11 | COC(=O)c1n[nH]c2ccc3nc(-c4cn[nH]c4C(F)(F)F)c4c(c3c12)CCCC4 | 70%
12 | NC(=O)c1cc(Br)cc(Br)c1NS(=O)(=O)c1ccccc1 | 92.6%
13 | CCN(CC)CCOc1cccc2c1C(=O)c1cccc(OCCN(CC)CC)c1C2=O | 19.7%
14 | C=CCc1nc2ccccc2s1 | 105%
15 | CCC(=O)N1C/C(=C/c2ccc(Cl)cc2)C(=O)/C(=C/c2ccc(Cl)cc2)C1 | 4.88% (active)
16 | COC(=O)/C=C1/SC(=Nc2ccc(C)cc2)N(CCc2c[nH]c3ccc(O)cc23)C1=O | 49.3%
17 | O=C(CC(=O)c1ccccc1F)Nc1ccc([N+](=O)[O-])cc1 | 98.2%
18 | COc1ccc(NC(=O)c2cc(OC)c(OC)c(OC)c2)cc1O | 32.5%
19 | O=S(=O)(Nc1ccc(Cl)cc1Cl)c1ccc(-c2cnc(C3CC3)o2)cc1 | -0.119% (active)
20 | C[C@]12CCC(=O)C[C@H]1CC[C@@H]1[C@@H]2CC[C@@]2(C)[C@H]1CC[C@]2(O)C(=O)CO | 126%
21 | Cc1ccc(C2=Nc3c(N)ncnc3NC(c3ccc4c(c3)OCO4)C2)cc1 (stereo not given) | 33.2%
22 | O=[N+]([O-])c1ccccc1/C=N\Nc1ccccc1 | 82.5% and 87.4%
23 | COc1ccccc1/C=C1\Oc2cc(OCCCN3CCCC3)ccc2C1=O | 78.7%
24 | CC(C)C1=C(O)C2=C(C(=O)C1=O)[C@@]1(C)CCCC(C)(C)[C@@H]1CC2 | 56.4%
25 | O=C(Nc1cccc(-c2cccc(F)c2)c1)C1CCN(Cc2cccc3cccnc23)CC1 | 28%
